Counter-ions that a name gives are not always drawn. ± gives the standard deviation of the averaged measurements.
System: E18 rat cortical neuron-glia co-culture
Assay: fiber score / MBP score (myelination specific beyond OL differentiation) (ratio); higher = more myelination-specific MBP alignment
Conditions: 1 µM; treatment time: 8 days (DIV5-DIV13)
Method in brief: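 Papain-dissociated primary E18 rat cortical co-cultures, plated at 20,000 cells/well on poly-d-lysine/laminin 96-well plates, were exposed to library compounds at 1 or 5 µM in myelination medium between DIV5 and DIV13. Following fixation in 4 % paraformaldehyde, cultures were stained for MBP, Olig2 and DAPI, and four 10X fields per well were analysed in duplicate wells. Values are the ratio of fiber score (continuous MBP fiber length per Olig2+ nucleus) to MBP score (thresholded MBP area × intensity per Olig2+ nucleus).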

SMILES | fiber score / MBP score
CS(=O)(=O)c1ccc(-c2cc(Br)sc2-c2ccc(F)cc2)cc1 | 0.92
CC/C(=C(\c1ccccc1)c1ccc(OCCN(C)C)cc1)c1ccccc1 [Tamoxifen] | 0.507
Cc1c(C(=O)NN2CCCCC2)nn(-c2ccc(Cl)cc2Cl)c1-c1ccc(I)cc1 | 0.94
COC1=C(OC)C(=O)C(CCCCCCCCCCO)=C(C)C1=O [Idebenone] | 0.848
Clc1ccc(COC(Cn2ccnc2)c2ccc(Cl)cc2Cl)c(Cl)c1 (configuration not stated) [Miconazole] | 0.482
CN(CCOc1ccc(CC2SC(=O)NC2=O)cc1)c1ccccn1 (configuration not stated) [Rosiglitazone maleate] | 0.752 ± 0.037
CCN(CC)CCOc1ccc(C(=C(Cl)c2ccccc2)c2ccccc2)cc1 [Clomiphene] | 0.64
CCOC(=O)C1=C(C)NC(C)=C(C(=O)OCC)C1c1ccccc1/C=C/C(=O)OC(C)(C)C [Lacidipine] | 0.575
CC[C@H]1OC(=O)[C@H](C)[C@@H](O[C@H]2C[C@@](C)(OC)[C@@H](O)[C@H](C)O2)[C@H](C)[C@@H](O[C@@H]2O[C@H](C)C[C@H](N(C)C)[C@H]2O)[C@](C)(O)C[C@@H](C)C(=O)[C@H](C)[C@@H](O)[C@]1(C)O [Erythromycin] | 0.767
CCCCc1nc(Cl)c(CO)n1Cc1ccc(-c2ccccc2-c2nnn[nH]2)cc1 [Losartan] | 0.8
C[C@@H]1CN(CCCn2c3ccccc3c3ccccc32)C[C@H](C)N1 [Rimcazole] | 0.507
CN(C)CCOc1ccc(/C(=C(/CCCl)c2ccccc2)c2ccccc2)cc1 [Toremifene] | 0.889
